PI5P4K alpha inh = PI5P4K alpha (human) kinase inhibition | PI5P4Kalpha enzyme, ADP-Glo luminescence, 60 min; stronger effect = lower value | max response, % | hit rate 1.2% among 330,000; active = max response of -50% or lower; inconclusive = between -30% and -50%; inactive = -30% or higher; also: value at the top dose of about 77 µM; % is scaled to controls: 0 for no effect and ±100 for the full control effect
Target sequence (P48426 whole entry, looked up): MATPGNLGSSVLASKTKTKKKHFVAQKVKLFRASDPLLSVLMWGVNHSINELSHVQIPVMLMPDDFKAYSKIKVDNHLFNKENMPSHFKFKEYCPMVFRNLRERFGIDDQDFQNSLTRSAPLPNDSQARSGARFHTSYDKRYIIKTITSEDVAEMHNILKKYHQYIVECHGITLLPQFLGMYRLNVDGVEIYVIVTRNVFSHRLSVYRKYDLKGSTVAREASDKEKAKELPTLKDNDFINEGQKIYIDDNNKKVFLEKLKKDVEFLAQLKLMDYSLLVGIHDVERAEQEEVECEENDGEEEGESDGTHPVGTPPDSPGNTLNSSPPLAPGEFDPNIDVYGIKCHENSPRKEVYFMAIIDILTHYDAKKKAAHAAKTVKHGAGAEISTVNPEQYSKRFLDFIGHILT
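Enzyme plus substrate dispensed, test compounds pinned in, then ATP (5 microM final) added. After 60 min at RT, ADP-Glo reagent 1 for 45 min and reagent 2 for 30 min preceded luminescence imaging.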
PI4K2A inh = blocks human PI4K2A kinase activity. Q9BTU6. purified PI4K2A, ADP-Glo luminescence, 1 h; stronger effect = lower value. activity change, negative = inhibition, % at 76.9 µM. hit rate 0.13% among 420,000. AID 1346378; in the data active = activity change below about -50%; inconclusive = mostly about -30% to -49%;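 also: -100% = wells without enzyme as full effect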
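In this quantitative HTS, ADP production by PI4K2A was quantified luminescently after 1 h at ambient temperature; 100 microM adenosine served as plate-quality control.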
DRD3 agonist = agonists of human D3 dopamine receptor; D3R DiscoveRx beta-arrestin cells, luminescence, 90 min; max activation, %; hit rate 0.58% among 410,000; in the data active = max activation above about 30%; also: 0% is about no effect
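Agonist-mode cell screen: cells plated at 1500/well and incubated overnight at 37 °C, then exposed to library compounds for 90 min at 37 °C. Detection reagent was added for 30–60 min at room temperature, and luminescence was read.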
LDHA inh = LDHA (human) enzyme inhibition; purified LDHA, NADH/diaphorase-resazurin fluorescence; stronger effect = lower value; activity change, % (values are at about 110 or 230 µM); hit rate 0.15% among 480,000; AID 1347041; in the data active = activity change below about -30%; inconclusive = mostly about -25% to -30%;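 also: plate controls were DMSO wells for no effect and wells without enzyme for full effect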
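Resorufin fluorescence (ex540/em590), read at 0 and 20 min after diaphorase/resazurin addition, reports the NADH left after a 5 min room-temperature reaction of 2 nM human LDH5 with 0.06 mM NADH and 0.2 mM pyruvate.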
DRD3 antagonist = D3 dopamine receptor (human) antagonism | hit rate 2.5% among 360,000 | max response, negative = inhibition, % | P35462 | AID 652054 | D3R cells, DiscoveRx beta-arrestin luminescence, antagonist mode; stronger effect = lower value; in the data active = max response below about -50%; inconclusive = no clear call, values can overlap the other calls; also: % is scaled to controls: 0 for no effect and ±100 for the full control effect
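Cells expressing the human receptor were seeded at 1500 cells/well, incubated overnight at 37 degrees C in 5% CO2, then exposed to library compounds with dopamine controls for 90 minutes at 37 degrees C before luminescent detection.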
The depositor's hits bear a star; ? = inconclusive; / = no result given. Sampled rows, rich in hits. Any-hit rate of the full collection: about 3.3%.

SMILES	PI5P4K alpha inh	PI4K2A inh	DRD3 agonist	LDHA inh	DRD3 antagonist
Cc1cccc(-c2cc(=O)c(C(=O)O)cn2-c2ccc(F)cc2F)c1	2	-6	0	-1	-79*
Oc1ccccc1N1CCN(CC(O)COCc2ccccc2Cl)CC1 (configuration not stated)	-4	2	29	-3	-53*
Cc1ccc(CNC(=O)c2ccc(-c3csc(C4CC4)n3)cc2)cc1	/	/	/	0	/
Cn1c(Cn2c(=O)sc3ccccc32)nnc1SCC(=O)NCc1ccc(F)cc1	-2	0	-1	-2	-16
CC[C@H](C)/C=C(C)/C=C/C1=CC2=CC(=O)[C@]3(C)OC(=O)[C@@H](C(C)=O)[C@@H]3C2=CO1	-60*	-7	-11	7	-25
Oc1cc2c(cc1CN1CCc3ccccc3C1)OCO2	-4	-4	-26	-14	?
O=C(CCNC(=O)c1ccsc1)Nc1ccc(N2CCCC2)nc1	/	/	/	6	/
CCCSc1nsc(NC(=O)Nc2ccc(F)cc2F)n1	-1	-4	2	-1	13
CC(=O)Nc1cc(-c2ccc(F)cc2)cn2c(-c3ccc(F)cc3)cnc12	-8	4	0	2	-11
COC(=O)c1ccc(C2Nc3ccc(/C(C)=N/NC(=O)C(OC)c4ccccc4)cc3C3C=CCC32)cc1 (configuration not stated)	-66*	3	-2	7	?
CCOc1ccc2c(c1)-c1c(ssc1=S)C(C)(C)N2C	0	4	0	1	-52*
COc1ccc(CN(C(=O)c2nn(Cc3ccccc3)c(=O)c3ccccc23)C2CC2)cc1	/	/	/	17	/
O=C(NCCCN1CCN(Cc2ccccc2)CC1)C1CCN(c2nnc(-n3cccc3)s2)CC1	-3	2	-19	-3	0
O=C(CCCc1nc(-c2ccc(Cl)cc2)no1)NCC1CCCO1 (configuration not stated)	3	-7	34*	-3	7
CCCCN(CC)CCCNC(=S)Nc1ccc2nc(N3CCN(CC)CC3)cc(C)c2c1	6	-6	12	3	-54*
Brc1ccc(CN2CCN(c3ccccn3)CC2)s1	/	-3	68*	-16	-8
Cc1cccc(CN2CC=C(C(=O)O)CC2)c1	/	/	/	0	/
CC(O)(c1ccccc1)c1nc(/C=C/c2ccccc2)cs1 (configuration not stated)	22	1	-16	-3	-62*
OCC[C@H]1C[C@@H](O)[C@H](O)[C@]2(Cc3ccccc3CCO2)O1	-2	-1	31*	-7	-9
O=C(CN1CCCC(c2nc3ccccc3o2)C1)N1CCNC1=O (configuration not stated)	/	/	/	10	/
CCOC(=O)Cc1[nH]nc2c1C(c1cccc(OC)c1OC)C(C#N)=C(N)O2 (configuration not stated)	-1	-4	-5	-5	8
COc1cccc(N2CCN(Cc3ccco3)CC2)c1	-5	0	0	-10	-6
COc1ccc2c(c1)c1ccc3c(c1n2C)C(=O)C=CC3=O	-74*	-18	-1	8	-29
CC(C)(C)c1ccc(/C=N/Nc2ccc(S(N)(=O)=O)cc2[N+](=O)[O-])cc1	/	/	/	-21	/
O=C(CCc1nnc(-c2ccccc2)o1)Nc1ncc(Cc2cccc(Cl)c2)s1	/	/	/	1	/
SMILES	PI5P4K alpha inh	PI4K2A inh	DRD3 agonist	LDHA inh	DRD3 antagonist
Cc1ccc(C(NC(=O)NCCCN2CCOCC2)=C(Cl)Cl)cc1F	3	-10	0	-1	-75*
O=C1c2ccccc2[C@@H]2C[C@@H](O)[C@H](Nc3cccc4ccccc34)CCN12	-20	3	-53	10	-56*
COc1ccc(CC(C)N2CCN(c3cccc(C(F)(F)F)c3)CC2)cc1OC (configuration not stated)	/	-3	-23	-4	-88*
Cc1ccccc1S(=O)(=O)Cc1ccc(C(=O)NCCN2CCN(Cc3ccccc3)CC2)o1	-8	2	-5	-4	-51*
Cc1ccn2c(CNCC3OCCc4ccccc43)c(C(=O)N3CCCCCC3)nc2c1 (configuration not stated)	5	-1	-13	-3	-81*
Cc1cc(Cl)c2oc(C(=O)N(C)Cc3nccn3C)c(C)c2c1	3	0	-24	-3	-67*
COc1ccc(-c2cc(-c3n[nH]c(=S)n3-c3cc(OC)ccc3OC)[nH]n2)cc1	-30	6	-2	-8	0
O=C(O)/C=C/c1cc(Cl)ccc1Cl	/	/	/	-10	/
Cn1c(=O)c2c(-c3ccccc3)n(-c3cc(Cl)c([N+](=O)[O-])cc3O)cc2n(C)c1=O	-13	-2	-11	-2	-9
C=CCn1c(SCC(=O)Nc2sc3c(c2C#N)CCC(C)C3)nc2cc(C(=O)O)ccc2c1=O (configuration not stated)	-53*	9	7	-1	1
Cc1ccc(-c2c[n+](CC(=O)Nc3ccc(C)cc3C)c3n2CCC3)cc1	-2	0	-21	-10	?
Cc1ccc2nc(-c3ccccc3)cc(C(=O)NCCN3CCOCC3)c2c1	/	/	/	-1	/
COc1ccc(C(=O)NC(=S)Nc2ccccc2F)cc1	8	2	-8	-4	0
CCCCc1ccc(-n2nnnc2SCC(=O)Nc2ccc3c(c2)OCCO3)cc1	/	/	/	-1	/
CCOc1cccc(C(=O)Nc2nnc(-c3ccccc3F)s2)c1	/	/	/	8	/
O=C(NCc1ccccc1)C(c1ccccc1F)n1c(=O)c(-c2ccccc2)nc2ccccc21 (configuration not stated)	4	-6	-4	-3	-26
Cc1nc2ccc(C(=O)NC3CCN(Cc4ccccc4)CC3)cc2nc1C	/	/	/	8	/
COCCNCCCOc1ccc(C)cc1Br	6	1	-1	-17	-51*
CC1=C(c2ccccc2)[N+](=O)C(C)(c2ccc(Cl)cc2)N1[O-] (configuration not stated)	/	/	/	0	/
O=C1C(Cc2ccccc2)Nc2ncnc(N3CCN(c4ccccc4)CC3)c2N1Cc1ccc(Cl)cc1 (configuration not stated)	9	2	-45	-14	-128*
O=C(O)c1cccc(C(=O)Cc2ccccc2)c1	-5	-71*	0	-9	-28
Cc1ccc(C(C)C)c(OCCNC(=O)c2cncc(Br)c2)c1	15	-7	3	3	-52*
Cc1ccc2c(CSc3nnc4ccccn34)cc(=O)oc2c1	/	/	/	8	/
Cc1cc(CSc2nc(C)cc(=O)[nH]2)c2ncccc2c1	-6	3	31*	-9	13
CC(C)C(=O)N1CCN(c2ccccc2NC(=O)c2ccc(Br)o2)CC1	-4	-2	4	-5	6
COc1ccc(CCN(C(=O)c2ccc(F)cc2)C2=CC3CCC(C2)N3C)cc1OC (configuration not stated)	-1	0	2	4	-56*
Cc1ccc(N(CC(O)CN2CCCCC2)S(=O)(=O)c2ccc(C)cc2)cc1 (configuration not stated)	-5	-4	-18	-7	-52*

High-throughput results from PubChem BioAssay.
